Our source for the growth values is PubChem BioAssay (NCI).

Holding throughout (test): NCI-60 one-dose screen, 48 h (100 = growth as untreated, 0 = no growth, -100 = all killed)
In assay [1] the test system is SK-MEL-2 melanoma. As to conditions: 10 µM unless noted.
Assay [2] relates to SN12C renal. As to conditions: 10 µM unless noted.
The test system of assay [3] is ACHN renal. Particulars: 10 µM unless noted.
Assay [4] concerns CAKI-1 renal. Particulars: 10 µM unless noted.
Assay [5] concerns A498 renal. As to conditions: 10 µM unless noted.
The test system of assay [6] is CCRF-CEM leukemia. As to conditions: 10 µM.
Assay [7] relates to TK-10 renal. As to conditions: 10 µM unless noted.
Assay [8] deals with MOLT-4 leukemia. As to conditions: 10 µM unless noted.
Assay [9] relates to UO-31 renal. As to conditions: 10 µM unless noted.
The subject of assay [10] is EKVX NSCLC. As to conditions: 10 µM.

Each structure is given as a SMILES string. “And” between values parts separate entries of the source, which are not always exact repeats. Identical values can stand only once. Compounds without any hit were thinned out: in the full panel of roughly 83,000, 20% have a hit.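 Interpretation: 100, growth as untreated; towards 0, rising growth inhibition; 0, no net growth; 0 to -100, cell death. Compounds scoring below 10 were considered active.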 Unmarked numbers belong to inactive results. The source made the active and inactive calls.

Turning to `c1ccc(-c2nc3ccccc3s2)cc1`, the growth in assay [1] was 112%; in assay [2] it was 88.7%; in assay [3] it was 87.1%; in assay [4] it was 79.7%; in assay [5], 100%; in [6], 101%.
Take `OCC1OC(O)C(O)C(O)C1O` (stereo unspecified): the growth in assay [1] was 115%; in assay [2], 103%; in assay [7], 100%; in [3] it was 99.9%; in [4], 89%; in assay [5] it was 105%. Also, the growth in assay [6] was 92.3%; in assay [8], 96.6%.
For `COc1ccc(N/C=C/C2=[N+](C)c3ccccc3C2(C)C)c(OC)c1`, the growth was 114% in assay [1]; 96.6% in assay [2]; 106% in [7]; 104% in [3]; 81.9% in assay [4]; 90.7% in assay [6]. In addition, the growth in assay [8] is 104%.
Take `CCc1cc(C)cc(O)c1`: the growth in assay [2] was 105%; in assay [9], 77.3%; in assay [7] it was 98.6%; in assay [3], 117%; in assay [4], 108%; in assay [5], 102%. In addition, in assay [6], the growth is 98.4%.
Regarding `OC1COC(OCc2ccccc2)C(O)C1O` (stereo unspecified), the growth in assay [1] was 99%; in [2], 99.4%; in [3], 106%; in assay [4] it was 105%; in assay [5] it was 92.9%; in [8], 98.9%.
Regarding `NN1CCOC(c2ccccc2)C1` (stereo unspecified), the growth in assay [1] was 110%; in [2] it was 102%; in [7] it was 122%; in assay [3] it was 99.1%; in assay [4] it was 109%; in [5], 107%. The growth in assay [6] is 99.3%.
For `Cl`, the growth in assay [10] is 100%; in assay [2], 104%; in [7] it was 109%; in assay [3] it was 104%; in assay [4], 95.6%; in assay [5] it was 88.1%. Further, the growth in [6] is 106%.
With `COc1ccc(Nc2ccc3ccccc3c2)cc1`, the growth is 67.2% in [1]; 76.9% in assay [2]; 77.2% in [7]; 92% in assay [3]; 52.3% in assay [4]; 52.8% in [5]. In addition, the growth in assay [6] was 56.9%.
Turning to `Fc1ccc([I+]c2ccc(F)cc2)cc1`, the growth in [1] was 68.8%; in assay [2] it was 92.9%; in [7], 71.2%; in assay [3], 79.5%; in assay [4], 61.2%; in [5], 78.3%. In addition, in assay [6], the growth is 48.2%.
Take `N#CC(C#N)N=Nc1cc(Cl)ccc1Cl`: the growth is 85.6% in assay [1]; 103% in assay [2]; 105% in assay [7]; 94.1% in [3]; 110% in assay [5]; 94.7% in assay [6].
Consider `Nc1ccc2c(O)cc(S(=O)(=O)O)cc2c1`, for which the growth in assay [1] is 108% and 92.1%; in assay [2], 95.4% and 86.9%; in assay [7], 94.4% and 143%; in [3], 95.8% and 92.8%; in assay [4], 87.1%; in [5] it was 102% and 100%. Further, the growth in [6] is 74.6%.
Take `COc1ccc(C(=O)CC(c2ccccc2)C(C#N)c2ccccc2)cc1` (stereo unspecified): the growth in assay [1] was 71.6%; in assay [2], 86.8%; in assay [7] it was 88%; in assay [3], 88.8%; in assay [4], 74.2%; in [5] it was 86.5%. The values for the growth in assay [6] and in assay [8] were 84.1% and 76.4%, respectively.
With `CC[C@H](CC[C@@H](C)[C@H]1CC[C@H]2[C@@H]3CC=C4C[C@@H](O)CC[C@]4(C)[C@H]3CC[C@]12C)C(C)C`, the growth in [1] is 100% and 117%; in assay [2], 94.7% and 105%; in [7], 91.7% and 107%; in [3], 94.4% and 103%; in assay [4], 93.2% and 90%; in assay [5] it was 103% and 105%. For the same compound, the growth in assay [6] is 91.1% and 97.8%; in assay [8] it was 108% and 103%.
For the compound `O=c1n(CC2CO2)c(=O)n(CC2CO2)c(=O)n1CC1CO1` (stereo unspecified), the growth is 46.7% in [2]; 38.2% in assay [9]; 77.9% in [7]; 19.8% in [3]; -7.84% (active) in [4]; 88.4% in [5]. Besides, the growth in assay [6] was 32.5%; in assay [8] it was 19.2%.
With `CN1CNC(=O)NC1`, the growth is 114% in [1]; 105% and 102% in assay [2]; 112% and 115% in [7]; 113% and 107% in assay [3]; 98.5% and 106% in assay [4]; 100% and 72.4% in assay [5]. Further, in [6], the growth was 108% and 91.3%.
